Test results published in PubChem BioAssay (Tox21).
“And” between values parts separate entries of the source, which are not always exact repeats. Identical values can stand only once. Inconclusive results are not listed. Where a call stands in place of a potency, no number is given. More than one record can exist for a structure, and the calls need not agree. The source made the active and inactive calls. The call rests on the fitted dose curve.
Potency means the concentration at half of the fitted maximal effect.

The compounds below were run against Thyrotropin receptor (Homo sapiens) (UniProt P16473) (assay: qHTS assay to identify small molecule agonists of the thyroid stimulating hormone receptor (TSHR) signaling pathway (AID 1224843; further: nearly all actives have a fitted effect of over 45% in size)). Settings: TSHR-HEK293 cells, cAMP HTRF, agonist mode, 30 min; series mostly up to 92.4 µM; activation: at the top concentration.
Chain of Thyrotropin receptor (Homo sapiens) (P16473 whole entry, looked up): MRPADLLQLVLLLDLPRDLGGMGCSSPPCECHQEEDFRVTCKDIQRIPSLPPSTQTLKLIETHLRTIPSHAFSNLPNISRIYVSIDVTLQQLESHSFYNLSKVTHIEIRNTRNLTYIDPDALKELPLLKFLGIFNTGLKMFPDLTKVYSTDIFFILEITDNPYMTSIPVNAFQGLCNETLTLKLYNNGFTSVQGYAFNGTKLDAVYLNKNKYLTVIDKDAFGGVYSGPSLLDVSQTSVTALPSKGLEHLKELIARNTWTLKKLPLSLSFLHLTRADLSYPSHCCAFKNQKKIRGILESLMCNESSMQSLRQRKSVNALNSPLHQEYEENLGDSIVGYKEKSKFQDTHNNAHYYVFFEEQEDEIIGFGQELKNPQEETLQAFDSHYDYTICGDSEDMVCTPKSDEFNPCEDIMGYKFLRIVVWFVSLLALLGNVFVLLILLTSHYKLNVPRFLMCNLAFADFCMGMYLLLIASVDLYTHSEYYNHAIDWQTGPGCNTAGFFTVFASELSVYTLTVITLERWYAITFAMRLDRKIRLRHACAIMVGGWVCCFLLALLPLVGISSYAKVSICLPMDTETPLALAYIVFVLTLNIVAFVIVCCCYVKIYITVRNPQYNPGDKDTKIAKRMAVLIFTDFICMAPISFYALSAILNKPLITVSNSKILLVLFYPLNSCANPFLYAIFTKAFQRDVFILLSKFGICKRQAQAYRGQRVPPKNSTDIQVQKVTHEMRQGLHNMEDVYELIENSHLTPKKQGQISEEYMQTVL
Source text: National Center for Advancing Translational Sciences [NCATS]
NIH Chemical Genomics Center [NCGC]
U.S. Environmental Protection Agency [EPA]
National Institutes of Environmental Health Sciences [NIEHS]
National Toxicology Program [NTP]
U.S. Food and Drug Administration [FDA]
TSHR is the receptor for thyrotropin (thyroid stimulating hormone or TSH), a member of the glycoprotein hormone family. TSH is released by the anterior pituitary gland and is the main regulator of thyroid gland growth and development. Upon binding circulating thyrotropin, a G-protein signal cascade activates adenylyl cyclase and […] cAMP concentration is increased. cAMP is a key second messenger involved extensively in cellular signal transduction pathways associated with the majority of G-protein coupled receptors (GPCRs). The activation of these GPCRs by neurotransmitters, lipids, nucleotides, peptides and hormones results in the activation or the inhibition of plasma membrane-bound adenylate cyclase through heterotrimeric G-proteins. A cell-based TSHR assay was used to screen the Tox21 10K library for compounds that can modulate TSHR in agonist mode.
Tox21 Assay Protocol Summary:
TSHR-Hek293 cells were dispensed at 800 cells/4uL/well in 1536-well white plates using a Multidrop dispenser. […] The plates were incubated at room temperature for 30 min. 2.5 ul/well of cAMP-d2 and 2.5ul/well of anti-cAMP-cryptate was added respectively into the assay plates using a Flying Reagent Dispenser. After 1 hr incubation at room temperature, the fluorescence intensity in the plates was measured using an Envision plate reader. Each test compound was measured at 15 concentrations and in triplicates.
In the case of `C[C@]12CCC(=O)C=C1CC[C@@H]1[C@@H]2CC[C@@]2(C)[C@H]1CC[C@]2(C)O`, the Potency is reported as “inactive”. `CC(C)(c1ccccc1)c1ccc(O)c(C(C)(C)c2ccccc2)c1` was tested, and the Potency was 54.5 µM (active). With `CC1(C)Cc2cccc(O)c2O1` the Potency was “inactive”. `CN(C)c1nc(=O)n(C2CCCCC2)c(=O)n1C` was tested, and the Potency was “inactive”. For `Oc1ccc(Cl)cc1Cc1ccccc1`, the Potency was “inactive”. With `C[C@]12CC[C@H]3[C@@H](CCC4=CC(=O)CC[C@@H]43)[C@@H]1CC[C@@H]2O` the Potency was “inactive”. In the case of `C=CC(Cl)CCl` (stereo not given), the Potency is reported as “inactive”. `CCN(CC)C(=O)C(C)Oc1cccc2ccccc12` (stereo not given) was tested, and the Potency was “inactive and 30.6 µM (active)”. For `ClC(Cl)(Cl)c1ccccc1`, the Potency was “inactive”. `ClCc1ccccn1` was tested, and the Potency was “inactive”. `CCOP(=O)(OCC)OCC` was tested, and the Potency was “inactive”. `CC(C)Nc1nc(Cl)nc(NC(C)C)n1` was tested, and the Potency was “inactive”. `O=[N+]([O-])c1ccc(Nc2ccccc2)cc1` was tested, and the “activation” value was -0.178% (inactive). In the case of `CCOP(=S)(OCC)OP(=S)(OCC)OCC`, the Potency is reported as “inactive”. `O=C1CCCO1` was tested, and the Potency was “inactive”. With `N#Cc1c(Cl)c(Cl)c(Cl)c(C#N)c1Cl` the Potency was 2.68 µM (active) and 3.86 µM (active). `CN(C)P(=O)(N(C)C)N(C)C` was tested, and the Potency was “inactive”. In the case of `C=CC(=O)OCC(CC)(COC(=O)C=C)COC(=O)C=C`, the Potency is reported as 11.2 µM (active) and 15.4 µM (active). In the case of `O=NN1CCOCC1`, the Potency is reported as “inactive”. `CNC(=O)Oc1cccc2c1OC(C)(C)C2` was tested, and the Potency was “inactive”. In the case of `CC(C)=CC1C(C(=O)OCc2cccc(Oc3ccccc3)c2)C1(C)C` (stereo not given), the “activation” value is reported as -6.68% [at 42.5 µM] (inactive). For `CNC(=S)S`, the Potency was “inactive”. With `CCOC(=O)c1ccccc1N` the Potency was “inactive”. In the case of `CC1=C(C(=O)Nc2ccccc2)SCCO1`, the Potency is reported as “inactive”. For `CCCCOCCOC(C)=O`, the Potency was “inactive”. `C[N+](C)(C)C` was tested, and the Potency was “inactive”. With `CC(C)(O)C(=O)Nc1ccc([N+](=O)[O-])c(C(F)(F)F)c1` the Potency was “inactive”. In the case of `S=c1[nH]c2ccccc2[nH]1`, the Potency is reported as “inactive”. For `Clc1cccc(Cl)c1`, the Potency was “inactive”. With `COP(=S)(OC)SCn1nnc2ccccc2c1=O` the Potency was “inactive”. For `CC(C)CON=O`, the Potency was “inactive”. `ClC(Cl)=C(Cl)C(Cl)=C(Cl)Cl` was tested, and the Potency was “inactive”. In the case of `O=C(O)c1nn(Cc2ccc(Cl)cc2Cl)c2ccccc12`, the Potency is reported as “inactive”. `Clc1ccccc1-c1nnc(-c2ccccc2Cl)nn1` was tested, and the Potency was “inactive”. In the case of `ClC(Cl)(Cl)Br`, the Potency is reported as “inactive”. With `CNC(=O)CSP(=S)(OC)OC` the Potency was “inactive”. For `Nc1ncn[nH]1`, the Potency was “inactive”. `CC(C)(C#N)N=NC(C)(C)C#N` was tested, and the Potency was “inactive”. For `CCNCC`, the “activation” value was 5.52% (inactive). With `CCCCCCCCCc1ccc(O)cc1` the Potency was “inactive”.
